# In PubChem BioAssay (NCATS):
# Inconclusive results are not listed. Values without a mark were called inactive. Active and inactive are the calls of the source. The call rests on the fitted dose curve; in most records, active means well fitted curve in the direction sought with a large enough effect; inconclusive means small, poorly fitted or top-dose-only effect, or another doubt; inactive means no such curve, though single readings can be large; an effect the other way counts as inactive or inconclusive.
# Columns and labels:
# [1] = Quantitative High-Throughput drug screen in 47 multiple myeloma cell lines against the NCATS MIPE library collection: KMS26_JCRB cell viability assay (AID 1918975); further: nearly all actives have a fitted effect of over 45% in size
# Method in brief: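 Myeloma cell lines, 500 cells per well, exposed to MIPE 4.0 library compounds for 48 h at 37C, 5% CO2. Viability from ATP by CellTiter-Glo luminescence; normalised to DMSO (100%) and media-only (0%) wells.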
# [2] = Quantitative High-Throughput drug screen in 47 multiple myeloma cell lines against the NCATS MIPE library collection: MOLP8_DSMZ cell viability assay (AID 1918977); further: nearly all actives have a fitted effect of over 45% in size
# Method in brief: (§1)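 MIPE 4.0 approved/investigational drugs; 500 cells/well; 48 h 37 °C humidified 5% CO2; CTG luminescence readout; DMSO = 100%, media = 0% viability.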
# [3] = Quantitative High-Throughput drug screen in 47 multiple myeloma cell lines against the NCATS MIPE library collection: NCIH929_DSMZ cell viability assay (AID 1918978); further: nearly all actives have a fitted effect of over 35% in size
# Method in brief: as §1
# [4] = Quantitative High-Throughput drug screen in 47 multiple myeloma cell lines against the NCATS MIPE library collection: OCIMY1_PLB cell viability assay (AID 1918979); further: nearly all actives have a fitted effect of over 35% in size; on viability: series mostly up to about 46 µM
# Method in brief: as §1
# [5] = Quantitative High-Throughput drug screen in 47 multiple myeloma cell lines against the NCATS MIPE library collection: MM1S_ATCC cell viability assay (AID 1918980); further: nearly all actives have a fitted effect of over 45% in size
# Method in brief: as §1
# [6] = Quantitative High-Throughput drug screen in 47 multiple myeloma cell lines against the NCATS MIPE library collection: MM1R_ATCC cell viability assay (AID 1918981); further: nearly all actives have a fitted effect of over 35% in size
# Method in brief: as §1
# [7] = Quantitative High-Throughput drug screen in 47 multiple myeloma cell lines against the NCATS MIPE library collection: LP1_DSMZ cell viability assay (AID 1918982); further: nearly all actives have a fitted effect of over 35% in size
# Method in brief: as §1
# [8] = Quantitative High-Throughput drug screen in 47 multiple myeloma cell lines against the NCATS MIPE library collection: KMS28PE_JCRB cell viability assay (AID 1918983); further: nearly all actives have a fitted effect of over 35% in size
# Method in brief: as §1
# [9] = Quantitative High-Throughput drug screen in 47 multiple myeloma cell lines against the NCATS MIPE library collection: L363_DSMZ cell viability assay (AID 1918984); further: nearly all actives have a fitted effect of over 40% in size
# Method in brief: as §1
# [10] = Quantitative High-Throughput drug screen in 47 multiple myeloma cell lines against the NCATS MIPE library collection: KMS34_JCRB cell viability assay (AID 1918985); further: nearly all actives have a fitted effect of over 40% in size
# Method in brief: as §1
# [11] = Quantitative High-Throughput drug screen in 47 multiple myeloma cell lines against the NCATS MIPE library collection: OCIMY5_PLB cell viability assay (AID 1918988); further: nearly all actives have a fitted effect of over 65% in size
# Method in brief: as §1
# [12] = Quantitative High-Throughput drug screen in 47 multiple myeloma cell lines against the NCATS MIPE library collection: XG6_PLB cell viability assay (AID 1919865); further: nearly all actives have a fitted effect of over 40% in size
# Method in brief: as §1
# [13] = Quantitative High-Throughput drug screen in 47 multiple myeloma cell lines against the NCATS MIPE library collection: XG1_PLB cell viability assay (AID 1919866); further: nearly all actives have a fitted effect of over 35% in size
# Method in brief: as §1
# [14] = Quantitative High-Throughput drug screen in 47 multiple myeloma cell lines against the NCATS MIPE library collection: MMM1_PLB cell viability assay (AID 1918976); further: nearly all actives have a fitted effect of over 35% in size
# Method in brief: as §1
# [15] = Quantitative High-Throughput drug screen in 47 multiple myeloma cell lines against the NCATS MIPE library collection: OCIMY7_PLB cell viability assay (AID 1918987); further: nearly all actives have a fitted effect of over 65% in size
# Method in brief: as §1
# [16] = Quantitative High-Throughput drug screen in 47 multiple myeloma cell lines against the NCATS MIPE library collection: OPM1_PLB cell viability assay (AID 1918989); further: nearly all actives have a fitted effect of over 40% in size
# Method in brief: as §1
# [17] = Quantitative High-Throughput drug screen in 47 multiple myeloma cell lines against the NCATS MIPE library collection: VP6_DJ cell viability assay (AID 1919867); further: nearly all actives have a fitted effect of over 40% in size
# Method in brief: as §1
# [18] = Quantitative High-Throughput drug screen in 47 multiple myeloma cell lines against the NCATS MIPE library collection: U266_ATCC cell viability assay (AID 1919864); further: nearly all actives have a fitted effect of over 35% in size
# Method in brief: as §1
# [19] = Quantitative High-Throughput drug screen in 47 multiple myeloma cell lines against the NCATS MIPE library collection: SKMM1_PLB cell viability assay (AID 1919863); settings: SKMM1 myeloma viability, CellTiter-Glo ATP, 48 h; viability: active compounds read low; further: nearly all actives have a fitted effect of over 35% in size; on viability: series mostly up to about 46 µM
# Method in brief: as §1
# Potency means the concentration at half of the fitted maximal effect.
SMILES,Potency [1],Potency [2],Potency [3],Potency [4],Potency [5],Potency [6],Potency [7],Potency [8],Potency [9],Potency [10],Potency [11],Potency [12],Potency [13],Potency [14],Potency [15],Potency [16],Potency [17],Potency [18],Potency [19],viability [19]
N#Cc1c(O)c2c(-c3ccc(-c4ccccc4O)cc3)csc2[nH]c1=O,inactive,inactive,inactive,inactive,16.6 µM (active),inactive,inactive,13.2 µM (active),inactive,inactive,inactive,inactive,inactive,–,–,–,–,–,–,–
N#CCNC(=O)c1ccc(-c2ccnc(Nc3ccc(N4CCOCC4)cc3)n2)cc1,18.7 µM (active),–,9.35 µM (active),23.5 µM (active),18.7 µM (active),9.35 µM (active),20.9 µM (active),18.7 µM (active),–,–,13.2 µM (active),2.64 µM (active),5.26 µM (active),18.7 µM (active),5.26 µM (active),11.8 µM (active),3.72 µM (active),–,–,–
C[C@@H]1COC(Nc2ccc3ncnc(Nc4ccc(OCc5nccs5)c(Cl)c4)c3c2)=N1,20.9 µM (active),–,–,–,4.18 µM (active),–,26.4 µM (active),–,9.35 µM (active),–,2.96 µM (active),0.0372 µM (active),0.105 µM (active),23.5 µM (active),–,16.6 µM (active),3.72 µM (active),18.7 µM (active),–,–
COc1cc2c(Oc3ccc(NC(=O)C4(C(=O)Nc5ccc(F)cc5)CC4)cc3F)ccnc2cc1OCCCN1CCOCC1,16.6 µM (active),–,–,14.8 µM (active),16.6 µM (active),4.18 µM (active),16.6 µM (active),4.18 µM (active),2.96 µM (active),10.5 µM (active),5.9 µM (active),5.26 µM (active),9.35 µM (active),18.7 µM (active),0.264 µM (active),4.18 µM (active),3.72 µM (active),20.9 µM (active),20.9 µM (active),–
CN[C@H]1CCc2cc(OC)c(OC)c(OC)c2-c2ccc(OC)c(=O)cc21,0.0148 µM (active),–,–,–,–,0.0066 µM (active),0.0015 µM (active),0.0019 µM (active),–,–,0.0013 µM (active),–,inactive,0.0105 µM (active),0.001 µM (active),–,–,0.0066 µM (active),0.0037 µM (active),–
C[C@@]12O[C@@H](C[C@]1(O)CO)n1c3ccccc3c3c4c(c5c6ccccc6n2c5c31)CNC4=O,5.9 µM (active),–,0.469 µM (active),2.35 µM (active),1.05 µM (active),0.833 µM (active),5.26 µM (active),2.09 µM (active),–,–,–,0.209 µM (active),0.132 µM (active),3.32 µM (active),0.0662 µM (active),0.264 µM (active),0.264 µM (active),2.09 µM (active),5.26 µM (active),–
Fc1cc(-c2cccc3ncc(-c4cnn(C5CCNCC5)c4)nc23)cc(F)c1CN1CCOCC1,26.4 µM (active),–,8.33 µM (active),–,20.9 µM (active),20.9 µM (active),–,23.5 µM (active),6.62 µM (active),14.8 µM (active),16.6 µM (active),7.43 µM (active),7.43 µM (active),23.5 µM (active),6.62 µM (active),8.33 µM (active),9.35 µM (active),20.9 µM (active),23.5 µM (active),–
Cc1c(CN2CCN(S(C)(=O)=O)CC2)sc2c(N3CCOCC3)nc(-c3cnc(N)nc3)nc12,0.187 µM (active),–,0.0053 µM (active),0.0418 µM (active),0.0132 µM (active),0.0264 µM (active),–,0.0209 µM (active),–,–,0.0526 µM (active),0.0662 µM (active),0.0469 µM (active),0.0235 µM (active),0.132 µM (active),0.0662 µM (active),0.0235 µM (active),0.118 µM (active),0.0833 µM (active),–
Cc1nc2ccc(CN(C)c3ccc(C(=O)N[C@@H](CCC(=O)O)C(=O)O)s3)cc2c(=O)[nH]1,9.35 µM (active),–,–,inactive,20.9 µM (active),–,inactive,inactive,1.48 µM (active),–,–,inactive,0.235 µM (active),5.9 µM (active),inactive,0.469 µM (active),inactive,11.8 µM (active),–,–
CCOc1ccccc1OCCNC(C)Cc1ccc(OC)c(S(N)(=O)=O)c1 (centres undefined),inactive,inactive,inactive,inactive,inactive,inactive,–,inactive,inactive,inactive,inactive,inactive,inactive,–,inactive,inactive,inactive,inactive,–,–
Cc1nc(Nc2n[nH]c3c2CN(C(=O)N[C@H](CN(C)C)c2ccccc2)C3(C)C)c2sccc2n1,2.96 µM (active),–,0.148 µM (active),16.6 µM (active),2.64 µM (active),1.05 µM (active),0.0079 µM (active),0.418 µM (active),–,–,0.662 µM (active),0.372 µM (active),0.296 µM (active),4.69 µM (active),0.209 µM (active),0.469 µM (active),0.372 µM (active),0.526 µM (active),0.743 µM (active),–
C[C@H]1C[C@@H]2[C@@H]([C@@H](O)C[C@@]3(C)[C@H]2CC[C@]3(O)C(=O)CO)[C@@]2(C)C=CC(=O)C=C12,inactive,–,inactive,inactive,–,inactive,0.0833 µM (active),inactive,–,inactive,–,inactive,inactive,inactive,–,inactive,–,inactive,–,112%
COc1cc2c(Oc3ccc4[nH]c(C)cc4c3F)ncnc2cc1OCCCN1CCCC1,29.6 µM (active),–,7.43 µM (active),26.4 µM (active),18.7 µM (active),26.4 µM (active),–,20.9 µM (active),–,–,–,2.35 µM (active),–,23.5 µM (active),6.62 µM (active),5.9 µM (active),4.69 µM (active),26.4 µM (active),20.9 µM (active),–
Clc1ccc2ncc(-c3cccc(NC4CNC4)n3)n2c1,23.5 µM (active),14.8 µM (active),–,20.9 µM (active),5.26 µM (active),16.6 µM (active),16.6 µM (active),–,–,8.33 µM (active),23.5 µM (active),8.33 µM (active),–,–,14.8 µM (active),14.8 µM (active),16.6 µM (active),18.7 µM (active),–,–
CC(C)(C)NC(=O)[C@H]1CN(Cc2cccnc2)CCN1C[C@@H](O)C[C@@H](Cc1ccccc1)C(=O)N[C@H]1c2ccccc2C[C@H]1O,20.9 µM (active),–,–,–,–,26.4 µM (active),–,–,–,–,26.4 µM (active),23.5 µM (active),–,–,10.5 µM (active),11.8 µM (active),7.43 µM (active),–,18.7 µM (active),–
Cc1coc2c1C(=O)C(=O)c1c-2ccc2c1CCCC2(C)C,2.96 µM (active),–,13.2 µM (active),16.6 µM (active),–,18.7 µM (active),4.18 µM (active),–,0.0418 µM (active),–,14.8 µM (active),–,–,–,–,20.9 µM (active),20.9 µM (active),inactive,18.7 µM (active),–
O=C(O)CO.[NH2-].[NH2-].[Pt+2],inactive,–,–,inactive,–,–,inactive,inactive,inactive,inactive,–,inactive,inactive,–,–,inactive,inactive,–,–,–
O=C(O)CCCc1c[nH]c2ccccc12,inactive,inactive,–,inactive,–,inactive,inactive,inactive,inactive,–,–,–,inactive,–,–,inactive,26.4 µM (active),inactive,–,113%
Nc1ccc(S(=O)(=O)Nc2ncccn2)cc1,inactive,inactive,–,inactive,inactive,inactive,inactive,inactive,–,–,–,inactive,inactive,–,–,inactive,inactive,–,–,155%
Clc1cccc(-c2nnnn2Cc2cccnc2)c1Cl,inactive,inactive,–,inactive,–,inactive,inactive,inactive,–,inactive,–,16.6 µM (active),18.7 µM (active),–,3.72 µM (active),inactive,–,–,–,–
COc1cc(OC2CCN(C)CC2)ccc1Nc1ncc2c(n1)n(C1CCCC1)c(=O)n2C,13.2 µM (active),–,6.62 µM (active),–,11.8 µM (active),18.7 µM (active),–,16.6 µM (active),7.43 µM (active),16.6 µM (active),9.35 µM (active),4.69 µM (active),4.69 µM (active),–,2.96 µM (active),7.43 µM (active),4.18 µM (active),14.8 µM (active),–,–
CN1c2cc(O)c(N=NC(N)=O)cc2CC1S(=O)(=O)O (centres undefined),inactive,inactive,inactive,–,–,inactive,inactive,inactive,inactive,inactive,inactive,–,–,–,–,inactive,inactive,–,–,97.7%
CNC(=O)c1ccc(N2C(=S)N(c3cnc(C#N)c(C(F)(F)F)c3)C(=O)C23CCC3)cc1F,1.48 µM (active),–,0.332 µM (active),–,0.132 µM (active),1.05 µM (active),–,26.4 µM (active),7.43 µM (active),inactive,0.118 µM (active),0.0935 µM (active),0.264 µM (active),–,0.526 µM (active),2.64 µM (active),1.05 µM (active),0.662 µM (active),–,–
